# Measured values from PubChem BioAssay (NCATS).
# Values joined by “and” are separate entries in the source; they are usually repeats but may differ in a detail not shown here. Identical values can stand only once. Records with an inconclusive call do not appear. Values without a mark were called inactive. Active and inactive are the calls of the source. Calls follow the shape of the dose curve; as a rule, active = well fitted curve in the direction sought with a large enough effect; inconclusive = small, poorly fitted or top-dose-only effect, or another doubt; inactive = no such curve, though single readings can be large or run the other way.
# Assay: qHTS Assay for Identifying Gametocytocidal Compounds (AID 743244);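 as to max response: actives lower the fluorescent signal which means gametocytes are killed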
# Conditions: P. falciparum 3D7 stage III-V gametocytes, alamarBlue, 72 h; max response: stronger effect = lower value
# Source text: Malaria cases and deaths have dropped 50% in 29 countries since 2000 due to the combined effects of long-lasting insecticidal bednets, indoor residual spraying, and artemisinin-based combination therapies (ACTs). This success has raised hopes for malaria eradication and consequently stimulated interest in developing new reagents that block gametocyte transmission such as novel and safe gametocytocidal drugs. However, previous drug development efforts have focused primarily on the asexual parasites that cause symptoms, but not malaria transmission. Consequently, patients can remain infectious for weeks after the clearance of asexual parasites and clinical symptoms. To be transmitted from person to person via a mosquito, the parasites must switch from asexual to sexual development and produce male and female gametocytes. Malaria gametocytes consist of five stages (I, II, III, IV and V). The late stage gametocytes (III, IV and V) are difficult to be cultured in vitro and the long lifespan of mature gametocytes allows them being transmitted from host to mosquitoes unless they are completely eliminated by gametocytocidal agents. To identify gametocytocidal compounds which are capable of killing late stage P. falciparum gametocytes, a high throughput gametocyte viability assay was employed. This assay uses oxidoreduction indicator, alamarBlue, as a general measure of metabolic activity of gametocytes. Within live cells, the nonfluorescent resazurin is reduced to resorufin, a bright red fluorescence dye. Fluorescence decreases upon treatment of gametocytocidal compounds. P. falciparum gametocyte (3D7 strain) was used in this study.
# The 1536-well gametocycidal viability assay was based on the previous method of Tanaka et al. Stage III-V gametocytes were tested against three compound libraries, including 4265 compounds from NCGC pharmaceutical collection, 400 from Malaria Box library, and 550 from an internal collection of kinase inhibitors. Briefly, 2.5 ul/well incomplete medium was dispensed into each well of 1,536-well plates using the Multidrop Combi followed by 23 nl compound transferring using the NX-TR Pintool (WAKO Scientific Solutions, San Diego, CA). Then, 2.5 ul/well of gametocytes was dispensed with a seeding density of 20,000 cells/well using the Multidrop Combi. The assay plates were incubated for 72 h at 37C with 5% CO2. After addition of 5 ul/well of 2X AlamarBlue dye (Life Technologies, cat. no. DAL1100), the plates were incubated for 24 h at 37C with 5% CO2 and then were read in a fluorescence detection mode (Ex = 525 nm, Em = 598 nm) on a ViewLux plate reader (PerkinElmer).
# % is scaled to controls: 0 for no effect and ±100 for the full control effect; potency is read from the fitted curve at half-maximal effect.
SMILES,max response,Potency
C[C@]12CC[C@H]3[C@@H](CCC4=C(O)C(=O)CC[C@@H]43)[C@@H]1CC[C@@H]2OC(=O)CCC1CCCC1,-3.51%,
CCCN1CCc2cccc3c2[C@H]1Cc1ccc(O)c(O)c1-3,,2820 nM (active)
Cc1cc(C)cc(C(=O)OC2C[C@H]3CC[C@@H](C2)N3C)c1 (stereo not given in full),23%,
CN(N=O)c1ccc(O)c(O)c1,,1000 nM (active)
O=C1CN(O)C(c2ccccc2)=c2cc(Cl)ccc2=N1,0.268%,
[S]=[Sb](=[S])[S][Sb](=[S])=[S],3.55%,
NCC[C@H](O)C(=O)N[C@@H]1C[C@H](N)[C@@H](O[C@H]2O[C@H](CN)[C@@H](O)[C@H](O)[C@H]2N)[C@H](O[C@@H]2O[C@H](CO)[C@@H](O)[C@H]2O)[C@H]1O,16.1%,
c1ccc2cc(CC3=NCCN3)ccc2c1,5.44%,
C=CCN1CC[C@]23c4c5ccc(O)c4O[C@@H]2/C(=N/N=C2\CC[C@@]4(O)C6Cc7ccc(O)c8c7[C@@]4(CCN6CC=C)[C@@H]2O8)CC[C@@]3(O)C1C5,,1000 nM (active)
NNC(N)=O,14.6%,
C=CCN1CCc2cccc3c2[C@H]1Cc1ccc(O)c(O)c1-3,,1120 nM (active)
CC(C)(O)[C@@H]1C2OC(=O)[C@@H]1[C@]1(O)C[C@H]3O[C@]34C(=O)O[C@H]2[C@]14C (tested in a mixture with another compound),18.2%,
N[C@@H](Cn1ccc(=O)[nH]c1=O)C(=O)O,15.1%,
CC(C)Nc1ccc(Nc2ccccc2)cc1,,10000 nM (active)
CC(=O)O[C@H]1C[C@H](O[C@H]2[C@@H](O)C[C@H](O[C@H]3[C@@H](O)C[C@H](OC4CC[C@@]5(C)[C@H](CC[C@@H]6[C@@H]5CC[C@]5(C)[C@@H](C7=CC(=O)OC7)CC[C@]65O)C4)O[C@@H]3C)O[C@@H]2C)O[C@H](C)[C@H]1O[C@@H]1O[C@H](CO)[C@@H](O)[C@H](O)[C@H]1O (stereo not given in full),9.96%,
CCC(=O)O[C@@](Cc1ccccc1)(c1ccccc1)[C@@H](C)CN(C)C,5.87%,
COc1ccc2c(c1)C13CCCCC1C(C2)N(C)CC3 (stereo not given),9.94%,
CCCN1CCC[C@@H](c2cccc(O)c2)C1,21.7%,
CCCCCCC(=O)O[C@H]1CC[C@H]2[C@@H]3CC[C@H]4CC(=O)C=C(C)[C@]4(C)[C@H]3CC[C@]12C,7.58%,
CCC1(C)CC(=O)NC(=O)C1,2.58%,

SMILES,max response,Potency
CCCCCl,3.57%,
NC(=O)c1ccc(OCC(O)CN2CC=C(c3ccc(F)cc3)CC2)cc1 (stereo not given),10.4%,
C[C@@H]1O[C@@H](O[C@H]2C[C@@H](O)[C@]3(CO)[C@@H]4C(CC[C@]3(O)C2)[C@@]2(O)CC[C@H]([C@@H]3COC(=O)C3)[C@@]2(C)C[C@H]4O)[C@H](O)[C@H](O)[C@H]1O (stereo not given in full),22.5%,
O=C1CCCCC1CN1CCCCC1 (stereo not given),-0.825%,
CC(=O)OO,-9.86%,
C[C@H](N)Cc1cccc(C(F)(F)F)c1,11.9%,
C[C@H]1CC[C@]2(NC1)O[C@H]1C[C@H]3[C@@H]4CC[C@H]5C[C@@H](O[C@@H]6O[C@H](CO)[C@H](O[C@@H]7O[C@H](CO)[C@@H](O)[C@H](O[C@@H]8OC[C@@H](O)[C@H](O)[C@H]8O)[C@H]7O[C@@H]7O[C@H](CO)[C@@H](O)[C@H](O)[C@H]7O)[C@H](O)[C@H]6O)CC[C@]5(C)[C@H]4CC[C@]3(C)[C@H]1[C@@H]2C,6.32%,
CCCN(CCC)CCc1c[nH]c2ccc(C(N)=O)cc12,-3.58%,
Cc1ccccc1-n1c(C)nc2ccccc2c1=O,5.64% and -12.4%,
O=C(O)C(Cl)(Cl)Cl,5.93%,
O=c1ccc2cc(O[C@@H]3O[C@H](CO)[C@@H](O)[C@H](O)[C@H]3O)c(O)cc2o1,0.481%,
O=C1CCO1,11.4%,
Clc1ccc(Cl)cc1,-1.73%,
O=P(O)(O)C(Cl)(Cl)P(=O)(O)O,-3.79% and -4.92%,
CCC1(c2ccccc2)C(=O)NC(=O)NC1=O,6%,
C[C@]12CCC(=O)C=C1C=C[C@@H]1[C@@H]2CC[C@@]2(C)[C@H]1CC[C@@]2(O)CCC(=O)O,16.5%,
CC(=O)OC1CN2CCC1CC2 (stereo not given),-0.102%,
CN1CC[C@@]2(C)c3cc(OC(=O)Nc4ccccc4)ccc3N(C)[C@@H]12,,1120 nM (active)
COc1ccc2[nH]cc(CCN)c2c1,15.8%,
O=CC=O,1.75%,
